# High-throughput results: PubChem, Sanford-Burnham Center for Chemical Genomics
# CYP2C19 act: cytochrome P450 2C19 (human) activation; activation factor at 5 µM; 96,000 tested, under 10 active; recombinant CYP2C19, luciferin-H EGE luminescence; stronger effect = higher value; 0 = fully inhibited enzyme, 1 = untreated enzyme; P33261;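 active means activation factor of at least 2 at 5 µM in the primary screen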;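 further: 0 = wells with 2.5 mM tranylcypromine and 1 = vehicle-only wells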
# Mac1 fbg inh: CD11b/CD18-fibrinogen binding inhibition; P05107+P11215; K562 CD11b/CD18 adhesion to fibrinogen, ATPlite luminescence; Mn2+ added to activate the integrin; inhibition, % at 10 µM; 0.54% of 93,000 active; AID 1497;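 active means primary inhibition of 50% or more at 10 µM, then 40% or more on retest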
# CYP2C9 act: activators of human CYP2C9 | P11712 | recombinant CYP2C9, luciferin-H conversion, luminescence; stronger effect = higher value; factor 1 = untreated enzyme, 0 = blocked | activation factor at 5 µM | 1.4% of 96,000 active | AID 1024;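 active means activation factor of 2 or more for CYP2C9 at a 5 µM dose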;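 further: 0 = sulfaphenazole-blocked wells and 1 = vehicle-only wells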
# CYP2C19 inhib: human CYP2C19 inhibition; P33261; CYP2C19 Supersomes, luciferin-H EGE luminescence, 30 min; inhibition, % at 5 µM; 21% of 96,000 active; AID 778;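 active means CYP2C19 inhibition above a set limit at 5 µM in the primary screen, cut at about 50% in these data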;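 further: plate controls were negative control wells for no effect and 2.5 mM tranylcypromine positive control for full effect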
# CYP2C9 inhib: human CYP2C9 inhibition; inhibition, % at 5 µM; 20% of 96,000 active; CYP2C9 Supersomes, luciferin-H conversion, luminescence; AID 777;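 active means blocking of liver enzyme CYP2C9 beyond about 50% at 5 µM, limit read from the data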
# Mac1 fbg enh: increases human CD11b/CD18 adhesion to fibrinogen; activation, % at 10 µM; 0.07% of 93,000 active; K562 CD11b/CD18 adhesion to fibrinogen, ATPlite luminescence; P05107+P11215; AID 1499;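 active means 10 µM primary screen giving 50% or more activity, confirmed by 40% or more on retest at that dose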
# Starred values were filed as active, the others as inactive; x = no result given. This is a sample that favours compounds with a hit; in the whole collection about 28% have one here.
SMILES,CYP2C19 act,Mac1 fbg inh,CYP2C9 act,CYP2C19 inhib,CYP2C9 inhib,Mac1 fbg enh
CC(Oc1ccccc1)C(=O)Nc1ccccc1O (centres undefined),0.1,-49,0.1,87*,87*,0
Cc1cc(-c2ccccc2)nc(N(C)NC(=O)c2c(F)cccc2F)c1S(C)(=O)=O,0.5,-34,0.3,51*,69*,1
CC(=O)OC(C(=O)NC1CCCCC1)c1ccc(C#N)cc1 (centres undefined),0.9,-12,0.8,15,17,-2
OC(COc1ccc(Cl)cc1)CN1CCCCC1 (centres undefined),1.1,1,1.2,-7,-23,-3
Cc1c(C(=O)Nc2ccccc2)oc2c1C(=O)CC(C)(C)C2,1,-17,0.7,-1,29,-1
O=C(CN1C(=O)c2ccccc2S1(=O)=O)Nc1ccc(S(=O)(=O)N2CCCCCC2)cc1,0.5,-15,0.1,50*,87*,-2
O=C(/C=C/c1ccccc1)CC(O)(c1ccccc1)C(F)(F)F (centres undefined),0.4,23,0.5,65*,45,-1
O=C(NCCO)c1ccc(-c2nnc(N3CCOCC3)c3ccccc23)cc1,0.9,-3,1.1,8,-14,-1
O=C(NC1CCCCCC1)c1cccnc1Sc1ccccc1,x,18,x,x,x,-1
C=CCN=C(C)C1=C(O)C(C)OC1=O (centres undefined),x,-2,x,x,x,0
O=C(CSc1ncccn1)Nc1ccc(S(=O)(=O)N2CCCCC2)cc1,0.9,x,0.8,5,24,x
Cc1csc(SCCn2c(N3CCCC3)nc3c2c(=O)[nH]c(=O)n3C)n1,0.7,-49,0.6,27,42,-1
CCC(=O)Nc1sc2c(c1C#N)CC(C)(CC)OC2 (centres undefined),0.5,x,0.9,51*,8,x
N/C(=N\OC(=O)CCC1CCCC1)c1cccc([N+](=O)[O-])c1,x,-5,x,x,x,7
O=C(CN1CCN(c2ccccc2F)CC1)Nc1ccccc1F,0.1,-18,0.2,88*,80*,4
CC(=O)c1cccc(NS(=O)(=O)c2ccc(N/C=C/C(=O)c3ccc(F)cc3)cc2)c1,x,98,x,x,x,-8
Cc1cc(C)n2cc(CSc3nnnn3-c3ccc(Cl)cc3)nc2n1,1.1,-11,2.2*,-5,-118,1
CCC(C)c1ccc(OCCn2cc(/C=N/NC(=O)CSc3nnc(C)s3)c3ccccc32)cc1 (centres undefined),0.9,24,0.8,12,16,-4
Cc1ccc(S(=O)(=O)N/N=C/C(C)(C)CO)cc1,0.9,-2,0.9,12,10,-1
CS(=O)(=O)N1CCCC(C(=O)NCCCN2CCOCC2)C1 (centres undefined),1,-17,1,-2,-1,-3
O=C1c2ccccc2NC(c2ccccc2)N1Cc1ccco1 (centres undefined),0.7,7,0.4,34,60*,-3
COc1ccc(CONS(=O)(=O)c2ccc(NC(C)=O)cc2)cc1Cl,0.5,x,1,53*,-4,x
Cc1cc(C)nc(SCc2nnc(SCC(=O)Nc3cc(C(F)(F)F)ccc3Cl)o2)n1,0.2,9,2*,80*,-105,9
CC(=O)Nc1ccc(S(=O)(=O)N2CCN(Cc3ccncc3)CC2)cc1,0.1,2,0.5,95*,54*,-3
O=C(NCCN=C1NS(=O)(=O)c2ccccc21)c1ccncc1,1,2,0.5,0,51*,-2
SMILES,CYP2C19 act,Mac1 fbg inh,CYP2C9 act,CYP2C19 inhib,CYP2C9 inhib,Mac1 fbg enh
COc1ccc(S(=O)(=O)c2ccc(OC)c(OC)c2)cc1OC,0.2,-3,1.6,79*,-63,-1
COCCN1CN=C(Nc2nc3ccccc3s2)NC1,0.9,x,1.1,9,-9,x
CCOC(=O)c1[nH]c2c(c1C)C(=O)CC(c1ccc(F)cc1)C2 (centres undefined),0.9,1,0.1,15,88*,14
COCc1cc(C)nc(OCC(=O)N/N=C/c2cc(C)n(-c3c(C)cccc3C)c2C)c1C#N,0.7,5,0.2,28,83*,1
COc1cc(-c2nnc(SCC(=O)c3ccccc3)o2)cc(OC)c1OC,0.6,-22,0.9,37,11,0
Cc1cccc(C(=O)Nc2ccccc2SCC2CSc3nc4ccccc4c(=O)n32)c1 (centres undefined),0.8,17,0.9,22,10,-3
